From PubChem
Only some compounds are listed: those with a hit (about 3.5% of all), similar ones and a draw of the others.
MITF primary: MITF inhibitors, primary screen, biochemical, AlphaScreen, human | AlphaScreen MITF homodimerization, bead proximity signal | AID 1259374, 2018 | inhibition, % at 2.6 µM | 650,000 compounds, 0.91% hits; in the data active means inhibition above about 50%
GPR151 activ: activators of human GPR151, primary screen, cell-based, PathHunter beta-arrestin, luminescence. G-protein coupled receptor 151 (Homo sapiens), Q8TDV0. PathHunter beta-arrestin GPR151 cells. activation, % at 11.2 µM. 650,000 compounds, 1% hits; in the data active means activation above about 4.9%
FBW7 act: FBW7 E3 ligase activators, primary screen, biochemical, AlphaScreen, human; F-box/WD repeat-containing protein 7 (Homo sapiens), Q969H0; AlphaScreen FBW7–phospho-cyclin E peptide binding, activator screen; normalized activity (activation), % at 26.1 µM; 650,000 compounds, 0.13% hits; AID 1259310, 2017; in the data active means normalized activity above about 1.9%;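 further: purified mutant Fbw7 with reduced substrate affinity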
Target sequence (Q969H0 whole entry, looked up): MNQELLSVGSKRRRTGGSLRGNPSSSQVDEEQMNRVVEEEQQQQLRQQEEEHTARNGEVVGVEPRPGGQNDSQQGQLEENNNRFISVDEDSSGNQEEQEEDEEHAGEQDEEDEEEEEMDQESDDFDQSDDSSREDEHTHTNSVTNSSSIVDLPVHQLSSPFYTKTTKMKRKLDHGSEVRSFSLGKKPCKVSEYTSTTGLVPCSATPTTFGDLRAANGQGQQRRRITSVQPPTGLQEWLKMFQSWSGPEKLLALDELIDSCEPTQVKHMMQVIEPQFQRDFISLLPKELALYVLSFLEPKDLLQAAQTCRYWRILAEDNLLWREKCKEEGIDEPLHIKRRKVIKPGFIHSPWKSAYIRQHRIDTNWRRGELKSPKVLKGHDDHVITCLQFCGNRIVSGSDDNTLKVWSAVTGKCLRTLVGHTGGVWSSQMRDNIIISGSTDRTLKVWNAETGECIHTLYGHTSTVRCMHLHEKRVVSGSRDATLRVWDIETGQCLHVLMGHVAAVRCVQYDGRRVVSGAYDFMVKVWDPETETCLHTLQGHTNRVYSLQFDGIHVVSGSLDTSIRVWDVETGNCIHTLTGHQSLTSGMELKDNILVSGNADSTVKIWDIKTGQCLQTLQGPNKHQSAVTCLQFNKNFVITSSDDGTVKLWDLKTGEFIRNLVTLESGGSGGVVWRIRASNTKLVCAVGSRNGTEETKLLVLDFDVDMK
TEAD-YAP inh: TEAD-YAP interaction inhibition, primary screen, TEAD-YAP interaction inhibitor project, luminescence, HEK-TIYL cells; 640,000 compounds, 1.4% hits; inhibition, % at 9.12 µM; TEAD-Gal4/YAP UAS-luciferase luminescence; AID 1259422, 2018; in the data active means inhibition above about 32%
Large screens that a line does not name were inactive.

O=[N+]([O-])c1cccc(N/N=C/c2ccc([N+](=O)[O-])s2)c1	TEAD-YAP inh 38.6
CN(C)c1ccc(/C=C/c2cc(C(C)(C)C)nc(C(C)(C)C)c2)cc1	none
Cc1cc(C)c(OCCCCN2CCNCC2)c(C)c1	none
O=C(NC1CC1)c1ccc(-c2cnc3c(NC4CCC(O)CC4)nccn23)cc1 (stereo unspecified)	TEAD-YAP inh 51
O=C1CC(=O)Nc2cc(S(=O)(=O)N3CCCC4CCCCC43)ccc2N1 (stereo unspecified)	none
Brc1ccc(OCCCCCCn2ccnc2)cc1	none
Oc1c(Br)cc(/C=C/c2ccc3cccc(O)c3n2)cc1Br	none
CCc1ccc(OCC(=O)NCc2cccs2)cc1	none
COc1c(Cl)cc(C(=O)Nc2c(C)ccc3nsnc23)cc1Cl	none
CN1CCN(c2ccc([N+](=O)[O-])cc2C(=O)c2ccc(Br)cc2)CC1	TEAD-YAP inh 52
CS(=O)(=O)N1CCN(Cc2ccc(Cl)cc2)CC1	TEAD-YAP inh 41
O=C1C=C(Nc2ccc(Cl)cc2Cl)CC(c2ccco2)C1 (stereo unspecified)	TEAD-YAP inh 39
CC1(C)CC(N2CCCC2)=CC(=[N+]2CCCCCC2)C1	TEAD-YAP inh 66
CSc1ccc(CN2CCN(S(C)(=O)=O)CC2)cc1	TEAD-YAP inh 47
Cc1cc(C(=O)COC(=O)c2n[nH]c3ccccc23)c(C)n1CC1CCCO1 (stereo unspecified)	TEAD-YAP inh 94
Cc1cc(C)cc(C(=O)Nc2ccc(Nc3ccc(-n4cccn4)nn3)cc2)c1	none
CC[n+]1ccccc1/C=C/c1ccc(N(C)C)cc1	TEAD-YAP inh 47
CC(=O)Oc1ccc(C2Nc3c(C(=O)O)ccc([N+](=O)[O-])c3C3C=CCC32)cc1 (stereo unspecified)	none
COc1ccc(-c2cc(C(F)(F)F)n3nc(C(=O)Nc4cccc(Cl)c4C)cc3n2)cc1OC	none
CCOC(=O)C1=C(C)NC(=S)NC1c1ccc(OC(C)=O)c(OC)c1 (stereo unspecified)	none
CN1CCN(C(CNC(=O)Nc2ccc(F)cc2)c2ccc3c(c2)CCN3C)CC1 (stereo unspecified)	none
O=C(c1cccc(Br)c1)c1cn[nH]c1-c1ccccc1O	TEAD-YAP inh 46
CCN1CCN(c2ncc3c(n2)CC(c2cc(OC)c(OC)c(OC)c2)CC3=O)CC1 (stereo unspecified)	TEAD-YAP inh 47
CC12COC3(C(=O)Nc4nc5ccccc5s4)CC1CCC32C (stereo unspecified)	TEAD-YAP inh 67
Cc1csc2nc(CSc3nc4ccccc4o3)c(Cl)n12	none
CC(C)N(CCNC(=O)c1cccc(-c2csc3ccccc23)c1)C(C)C	none
COc1ccc(NC(=O)Cn2c3c(c(=O)n(C4CCCCC4)c2=O)CCC3)cc1OC	none
CN(C)c1ccc(/C=C/c2cc[n+](C)cc2)cc1	TEAD-YAP inh 44
CCC(C)n1c(SCc2ccccc2Cl)nc2ccsc2c1=O (stereo unspecified)	TEAD-YAP inh 51
Cc1cc(=O)[nH]c(SCC(=O)Nc2ccc(Br)cn2)n1	none
CN(C)CCNS(=O)(=O)c1ccc(Sc2nnnn2-c2ccccc2)c([N+](=O)[O-])c1	TEAD-YAP inh 84
O=C1CCCC(O)=C1N=Nc1ccc(C(=O)O)cc1	MITF primary 66
O=C1Cc2ccccc2N1C1CCN(CC(O)COc2ccccc2)CC1 (stereo unspecified)	TEAD-YAP inh 36
CCN(Cc1ccccc1)S(=O)(=O)c1cc(C(=O)Nc2ccc(Oc3ccccc3)cc2)ccc1F	TEAD-YAP inh 66
CCOC(=O)CN1C(=O)SC(Nc2ccccc2C(=O)O)C1=O (stereo unspecified)	none
CC(=O)N(/N=C1\Sc2ccccc2C1=O)c1ccccc1[N+](=O)[O-]	TEAD-YAP inh 59
Cc1nn(C(C)C(=O)NC2(C#N)CCCCC2)c(C)c1[N+](=O)[O-] (stereo unspecified)	none
Cc1ccc(NC(=O)NC2(C(F)(F)F)Oc3ccccc3O2)cc1F	none
CCOc1ccc(OCC)c(S(=O)(=O)N2CCN(c3ccc(F)cc3)CC2)c1	none
CC(C)OC(=O)Nc1ccc2c(c1)N(C(=O)CCN1CCCCC1)c1ccccc1CC2	none
CCCCNS(=O)(=O)c1ccc(NS(=O)(=O)c2ccc(F)cc2)cc1	none
O=C(NCc1nc(-c2ccccc2)no1)c1ccccc1Cl	none
Cc1ccc(C(=O)/C=C/Nc2ccc([N+](=O)[O-])cc2)o1	none
CC(C)C(=O)Nc1ccc(NC(=O)c2ccco2)nc1	TEAD-YAP inh 74
C=CCNc1ncnc2c1cnn2-c1ccc(C)cc1C	none
CCOc1ccc(N(C(C)C(=O)Nc2cc(C)ccc2OC)S(C)(=O)=O)cc1 (stereo unspecified)	TEAD-YAP inh 46.6
COc1ccc(C(=O)/C=C\Nc2cccc(C(=O)O)c2)cc1	TEAD-YAP inh 41
CCOc1ccc(CN2CCN(C3CCOCC3)CC2CCO)cc1 (stereo unspecified)	none
COc1cccc2c1C(=O)c1c(O)c3c(c(O)c1C2=O)C[C@@](O)(C(=O)CO)C[C@@H]3O[C@H]1C[C@H](N)[C@@H](O)[C@H](C)O1	TEAD-YAP inh 62
Oc1c(C(c2cccs2)N2CCN(c3ccccc3)CC2)ccc2cccnc12 (stereo unspecified)	TEAD-YAP inh 87
CCCCCC(=O)NNC(=S)Nc1sc(C(=O)OC)c(C)c1C(=O)OC	none
O=C(CSc1nc2ccc([N+](=O)[O-])cc2[nH]1)Nc1ccc(F)cc1	none
C(=N\n1cnnc1)/c1ccc(OCc2cccc3ccccc23)cc1	none
Cc1ccc(OCCn2cc(C(=S)N3CCCC3)c3ccccc32)cc1C	TEAD-YAP inh 52
CCOC(=O)C1CCN(c2cc(NCC(=O)O)c3c4c(onc24)-c2ccccc2C3=O)CC1	MITF primary 70.2
COc1ccccc1N1CCN(C(=O)CCCCCn2nnc3ccccc3c2=O)CC1	none
O=C1CCCN1CCn1cnc2c(Nc3ccc(N4CCOCC4)cc3)nc(N3CCN(c4ccccn4)CC3)nc21	none
O=C(CC(NCc1ccco1)C(=O)O)c1ccc(Br)cc1 (stereo unspecified)	none
COc1ccc(C(=O)Nn2c(SCC(=O)NCCc3ccccc3)nc3ccccc3c2=O)cc1	TEAD-YAP inh 71
CN1CCCCC1C(=O)N/N=C/c1c(O)ccc2ccccc12 (stereo unspecified)	MITF primary 84, TEAD-YAP inh 78
O=C(CCl)N(CC1=CCSC1)c1ccccc1	TEAD-YAP inh 46.8
COc1ccc2cc3c(N)nn(C(=O)c4ccc(F)cc4)c3nc2c1	TEAD-YAP inh 36
